# Experimental data as given in PubChem BioAssay (NCI).
# About 79,000 compounds went through this panel and 15% of them were active in at least one assay; those are over-represented in the sample as a whole. Values without a mark were called inactive. The source made the active and inactive calls. No stated cut-off is given here; in the data, active means growth inhibition above about 70%; inactive means the rest.
# Key:
# [1] = NCI Yeast Anticancer Drug Screen. Data for the rad52 strain (AID 147);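 further: 0% = growth of vehicle-treated control cultures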; conditions: S. cerevisiae rad52 mutant growth inhibition, active compounds read high
# How it was run: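 Screen used a yeast mutant impaired in DNA repair. After compound exposure, growth was measured. Values reflect inhibition compared with vehicle-treated cells.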
# [2] = NCI Yeast Anticancer Drug Screen. Data for the wt1 strain (AID 149);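 further: 0% = growth of vehicle-treated wt1 cultures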; conditions: S. cerevisiae wt1 strain (SPY 50644) growth inhibition, active compounds read high
# How it was run: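 Growth inhibition read against vehicle controls after compound exposure of the wt1 yeast strain.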
# [3] = NCI Yeast Anticancer Drug Screen. Data for the rad50EPP+ strain (AID 151);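 further: 0% = growth of vehicle-treated control cultures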; conditions: S. cerevisiae rad50 mutant strain, active compounds read high
# How it was run: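 Exposing the rad50EPP+ strain to each compound, growth was compared with vehicle-only cultures to give inhibition.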
# [4] = NCI Yeast Anticancer Drug Screen. Data for the mgt1 strain (AID 153); conditions: S. cerevisiae mgt1 mutant growth inhibition, active compounds read high
# How it was run: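 Genetically defined yeast (mgt1) treated with compound; inhibition of growth expressed against vehicle-treated controls.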
# [5] = NCI Yeast Anticancer Drug Screen. Data for the rad50 strain (AID 155);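 further: 0% = growth of vehicle-only cultures of the same strain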; conditions: S. cerevisiae rad50 strain growth inhibition, active compounds read high
# How it was run: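 Readout: growth inhibition relative to vehicle-treated cultures. Compound exposure was carried out in a genetically defined yeast strain deficient in DNA damage repair.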
# [6] = NCI Yeast Anticancer Drug Screen. Data for the mec2-1 strain (AID 157); conditions: S. cerevisiae mec2-1 strain, active compounds read high
# How it was run: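 Readout is yeast growth inhibition, normalised to vehicle-treated controls, in the mec2-1 strain exposed to compound.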
# [7] = NCI Yeast Anticancer Drug Screen. Data for the rad14 strain (AID 159);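 further: 0% = growth of vehicle-treated control cultures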; conditions: S. cerevisiae rad14 strain growth inhibition, active compounds read high
# How it was run: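 Growth inhibition vs vehicle controls; genetically altered yeast strain (DNA damage repair defect) treated with test compounds.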
# [8] = NCI Yeast Anticancer Drug Screen. Data for the sgs1 mgt1 strain (AID 161);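 further: 0% = growth of cultures given vehicle only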; conditions: S. cerevisiae sgs1 mgt1 strain, active compounds read high
# How it was run: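 This yeast growth screen uses a strain with defined DNA-repair lesions; compound-treated growth is compared with vehicle-treated growth.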
# [9] = NCI Yeast Anticancer Drug Screen. Data for the CLN2oe strain (AID 163);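 further: 0% = growth of vehicle-only control cultures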; conditions: S. cerevisiae CLN2oe strain, active compounds read high
# How it was run: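 Values reflect how much compound exposure reduced yeast growth, referenced to vehicle-exposed cells. Assay organism is a strain with a defined genetic change affecting cell-cycle control.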
# [10] = NCI Yeast Anticancer Drug Screen. Data for the bub3 strain (AID 167); conditions: S. cerevisiae bub3 mutant strain, active compounds read high
# How it was run: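 Readout: yeast growth inhibition, expressed relative to vehicle-only wells. The test organism is a mutant strain from a panel with lesions in DNA repair or checkpoint genes.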
# [11] = NCI Yeast Anticancer Drug Screen. Data for the wt2 strain (AID 169);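 further: 0% = growth of vehicle-treated yeast cultures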; conditions: S. cerevisiae wt2 strain growth inhibition, active compounds read high
# How it was run: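 Values express reduction in yeast growth under compound treatment, referenced to vehicle-treated cells.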
# [12] = NCI Yeast Anticancer Drug Screen. Data for the mlh1 strain (AID 171);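 further: 0% = growth of vehicle-treated control cultures of the same strain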; conditions: S. cerevisiae mlh1 strain growth inhibition, active compounds read high
# How it was run: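 Steps: expose the defined-mutant yeast strain to compound; expose a parallel culture to vehicle; measure growth; express compound effect as inhibition relative to the vehicle culture.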
# [13] = NCI Yeast Anticancer Drug Screen. Data for the sgs1 strain (AID 173);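 further: 0% = growth of vehicle-only control cultures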; conditions: S. cerevisiae sgs1 mutant, active compounds read high
# How it was run: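 Treat defined-mutant yeast with compound; measure growth; calculate inhibition relative to vehicle-treated cells.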
# [14] = NCI Yeast Anticancer Drug Screen. Data for the mlh1 rad18 strain (AID 175); conditions: S. cerevisiae mlh1 rad18 strain growth inhibition, active compounds read high
# How it was run: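 Test agents were incubated with a yeast strain of defined genotype (DNA damage repair defect). Inhibition of growth was derived by comparison with vehicle-exposed cultures.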
# [15] = NCI Yeast Anticancer Drug Screen. Data for the rad18 strain (AID 177); conditions: S. cerevisiae rad18 mutant growth inhibition, active compounds read high
# How it was run: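 A genetically defined yeast mutant impaired in DNA damage repair was treated with test compounds, then its growth was measured against cultures receiving vehicle alone.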
# [16] = at 5.0 µM (retest, dose inferred, filed as 0.5)
# [17] = at 50.0 µM (retest, dose inferred, filed as 5.0)
smiles,measurement,setting,value
CSc1s[s+]c(SC)c1-c1ccccc1,growth inhibition,[1]; at 1.2 µM,13%
same,growth inhibition,[1]; at 3.7 µM,4%
same,growth inhibition,[1]; at 11.0 µM,9%
same,growth inhibition,[1]; at 33.0 µM,54%
same,growth inhibition,[1]; at 100.0 µM,72% (active)
same,growth inhibition,[2]; at 1.2 µM,5%
same,growth inhibition,[2]; at 3.7 µM,15%
same,growth inhibition,[2]; at 11.0 µM,18%
same,growth inhibition,[2]; at 33.0 µM,49%
same,growth inhibition,[2]; at 100.0 µM,65%
same,growth inhibition,[3]; at 1.2 µM,14%
same,growth inhibition,[3]; at 3.7 µM,10%
same,growth inhibition,[3]; at 11.0 µM,61%
same,growth inhibition,[3]; at 33.0 µM,93% (active)
same,growth inhibition,[3]; at 100.0 µM,89% (active)
same,growth inhibition,[4]; at 1.2 µM,13%
same,growth inhibition,[4]; at 3.7 µM,28%
same,growth inhibition,[4]; at 11.0 µM,25%
same,growth inhibition,[4]; at 33.0 µM,59%
same,growth inhibition,[4]; at 100.0 µM,76% (active)
same,growth inhibition,[5]; at 1.2 µM,-3%
same,growth inhibition,[5]; at 3.7 µM,2%
same,growth inhibition,[5]; [16],28%
same,growth inhibition,[5]; at 11.0 µM,11%
same,growth inhibition,[5]; at 33.0 µM,58%
same,growth inhibition,[5]; [17],46%
same,growth inhibition,[5]; at 50.0 µM,72.3% (active)
same,growth inhibition,[5]; at 100.0 µM,68%
same,growth inhibition,[6]; at 1.2 µM,7%
same,growth inhibition,[6]; at 3.7 µM,-5%
same,growth inhibition,[6]; [16],48%
same,growth inhibition,[6]; at 11.0 µM,1%
same,growth inhibition,[6]; at 33.0 µM,51%
same,growth inhibition,[6]; [17],52%
same,growth inhibition,[6]; at 50.0 µM,60.6%
same,growth inhibition,[6]; at 100.0 µM,59%
same,growth inhibition,[7]; at 1.2 µM,-31%
same,growth inhibition,[7]; at 3.7 µM,-23%
same,growth inhibition,[7]; at 11.0 µM,-21%
same,growth inhibition,[7]; at 33.0 µM,21%
same,growth inhibition,[7]; at 100.0 µM,59%
same,growth inhibition,[8]; [16],-6%
same,growth inhibition,[8]; [17],73% (active)
same,growth inhibition,[9]; at 1.2 µM,9%
same,growth inhibition,[9]; at 3.7 µM,12%
same,growth inhibition,[9]; at 11.0 µM,4%
same,growth inhibition,[9]; at 33.0 µM,34%
same,growth inhibition,[9]; at 100.0 µM,42%
same,growth inhibition,[10]; at 1.2 µM,9%
same,growth inhibition,[10]; at 3.7 µM,12%
same,growth inhibition,[10]; [16],36%
same,growth inhibition,[10]; at 11.0 µM,24%
same,growth inhibition,[10]; at 33.0 µM,66%
same,growth inhibition,[10]; [17],72% (active)
same,growth inhibition,[10]; at 100.0 µM,75% (active)
same,growth inhibition,[11]; at 1.2 µM,-26%
same,growth inhibition,[11]; at 3.7 µM,-19%
same,growth inhibition,[11]; at 11.0 µM,-34%
same,growth inhibition,[11]; at 33.0 µM,39%
same,growth inhibition,[11]; at 100.0 µM,68%
same,growth inhibition,[12]; at 1.2 µM,-35%
same,growth inhibition,[12]; at 3.7 µM,-23%
same,growth inhibition,[12]; at 11.0 µM,-14%
same,growth inhibition,[12]; at 33.0 µM,52%
same,growth inhibition,[12]; at 100.0 µM,13%
same,growth inhibition,[13]; at 1.2 µM,-20%
same,growth inhibition,[13]; at 3.7 µM,-29%
same,growth inhibition,[13]; at 11.0 µM,-15%
same,growth inhibition,[13]; at 33.0 µM,47%
same,growth inhibition,[13]; at 100.0 µM,70% (active)
same,growth inhibition,[14]; [16],34%
same,growth inhibition,[14]; [17],56%
same,growth inhibition,[14]; at 50.0 µM,71.8% (active)
same,growth inhibition,[15]; at 1.2 µM,3%
same,growth inhibition,[15]; at 3.7 µM,14%
same,growth inhibition,[15]; at 11.0 µM,22%
same,growth inhibition,[15]; at 33.0 µM,63%
same,growth inhibition,[15]; at 100.0 µM,73% (active)
